# Assay results taken from PMC7862700, “An all-to-all approach to the identification of sequence-specific readers for epigenetic DNA modifications on cytosine”.
# Assays:
# Experiment in all cases: DAPPL (digital affinity profiling via proximity ligation, sequencing); 10 mM Tris-HCl pH 7.5, 50 mM NaCl, 1 mM DTT, 4% glycerol, room temperature, 30 min; GST-TFs on glutathione beads, 16-mer random dsDNA library, 0.1% formaldehyde crosslink after washing; high values mean tight binding
# FLI1 = biological target: T1, FLI1 (Homo sapiens, UniProt Q01543 1-452); conditions: protein: recombinant; tags: N-terminal GST; dsDNA, one strand shown
# T1 sequence: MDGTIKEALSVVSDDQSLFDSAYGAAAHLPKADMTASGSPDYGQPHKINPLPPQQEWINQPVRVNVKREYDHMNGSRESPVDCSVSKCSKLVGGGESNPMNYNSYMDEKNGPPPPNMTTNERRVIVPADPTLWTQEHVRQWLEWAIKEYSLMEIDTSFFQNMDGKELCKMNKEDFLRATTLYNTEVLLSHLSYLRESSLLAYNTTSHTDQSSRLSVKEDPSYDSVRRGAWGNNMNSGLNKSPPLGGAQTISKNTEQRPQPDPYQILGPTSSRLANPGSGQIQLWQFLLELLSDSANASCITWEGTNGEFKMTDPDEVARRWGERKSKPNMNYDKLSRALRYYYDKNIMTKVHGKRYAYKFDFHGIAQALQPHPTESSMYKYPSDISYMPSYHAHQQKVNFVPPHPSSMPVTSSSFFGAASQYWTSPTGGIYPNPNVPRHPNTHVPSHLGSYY
# Outline: (§1)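 A tag-only sample was pooled with DNA-barcoded human transcription factors that had been expressed in yeast as GST fusions and captured on glutathione beads. The pools were incubated for 30 min at room temperature with 200 nmole of a random double-stranded 16-mer DNA library in Tris/NaCl/DTT/glycerol buffer, then washed, crosslinked with 0.1% formaldehyde, proximity-ligated (BsaI/T4 ligase, 1 h, 37 °C), PCR-amplified and sequenced on an Illumina NextSeq500. Binding signal is each hexamer's read frequency for a factor divided by its frequency for the tag-only sample.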
# ELK1 = biological target: T2, ELK1 (Homo sapiens, UniProt P19419 1-428); conditions: protein: recombinant; tags: N-terminal GST; dsDNA, one strand shown
# T2 sequence: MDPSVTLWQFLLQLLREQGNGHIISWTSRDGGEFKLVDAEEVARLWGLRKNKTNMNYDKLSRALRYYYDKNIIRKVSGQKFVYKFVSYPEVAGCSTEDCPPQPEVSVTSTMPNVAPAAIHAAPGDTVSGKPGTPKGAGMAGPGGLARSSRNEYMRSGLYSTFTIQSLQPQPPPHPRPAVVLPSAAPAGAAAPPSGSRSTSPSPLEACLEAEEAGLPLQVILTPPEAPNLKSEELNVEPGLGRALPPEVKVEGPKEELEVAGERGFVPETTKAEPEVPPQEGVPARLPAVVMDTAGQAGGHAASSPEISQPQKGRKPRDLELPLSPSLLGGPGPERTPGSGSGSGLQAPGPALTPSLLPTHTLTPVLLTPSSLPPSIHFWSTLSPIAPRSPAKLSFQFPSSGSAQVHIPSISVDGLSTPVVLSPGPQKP
# Outline: as §1
# GABPA = biological target: T3, GABPA (Homo sapiens, UniProt Q06546 1-454); conditions: protein: recombinant; tags: N-terminal GST; dsDNA, one strand shown
# T3 sequence: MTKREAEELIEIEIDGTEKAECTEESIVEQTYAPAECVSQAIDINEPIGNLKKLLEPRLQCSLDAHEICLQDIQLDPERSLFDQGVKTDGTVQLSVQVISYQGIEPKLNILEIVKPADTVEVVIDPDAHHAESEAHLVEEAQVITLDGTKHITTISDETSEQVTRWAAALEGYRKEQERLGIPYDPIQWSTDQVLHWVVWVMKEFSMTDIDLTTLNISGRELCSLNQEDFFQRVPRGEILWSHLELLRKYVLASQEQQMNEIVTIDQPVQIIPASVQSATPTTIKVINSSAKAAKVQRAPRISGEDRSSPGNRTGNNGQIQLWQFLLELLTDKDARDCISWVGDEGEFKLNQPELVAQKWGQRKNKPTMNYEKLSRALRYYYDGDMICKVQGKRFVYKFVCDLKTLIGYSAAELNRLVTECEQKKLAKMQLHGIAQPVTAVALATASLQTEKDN
# Outline: as §1
# ERG = biological target: T4, ERG (Homo sapiens, UniProt P11308 1-479); conditions: protein: recombinant; tags: N-terminal GST; dsDNA, one strand shown
# T4 sequence: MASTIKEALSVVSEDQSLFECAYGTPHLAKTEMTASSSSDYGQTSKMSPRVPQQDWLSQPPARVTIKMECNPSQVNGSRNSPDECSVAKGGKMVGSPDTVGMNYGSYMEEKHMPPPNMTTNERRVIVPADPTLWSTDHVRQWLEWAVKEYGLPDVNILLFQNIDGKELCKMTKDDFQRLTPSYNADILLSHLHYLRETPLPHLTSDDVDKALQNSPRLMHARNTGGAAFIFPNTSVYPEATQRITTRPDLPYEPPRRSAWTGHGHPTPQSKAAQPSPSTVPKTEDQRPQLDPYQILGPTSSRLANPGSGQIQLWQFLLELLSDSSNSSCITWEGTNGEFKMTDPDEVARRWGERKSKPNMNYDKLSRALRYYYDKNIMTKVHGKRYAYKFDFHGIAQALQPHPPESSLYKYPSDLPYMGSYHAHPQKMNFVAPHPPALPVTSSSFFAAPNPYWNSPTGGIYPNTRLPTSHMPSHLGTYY
# Outline: as §1
# ELF1 = ELF1 (Homo sapiens, UniProt P32519 1-619); conditions: protein: recombinant; tags: N-terminal GST; dsDNA, one strand shown
# Sequence of ELF1 (P32519 whole entry): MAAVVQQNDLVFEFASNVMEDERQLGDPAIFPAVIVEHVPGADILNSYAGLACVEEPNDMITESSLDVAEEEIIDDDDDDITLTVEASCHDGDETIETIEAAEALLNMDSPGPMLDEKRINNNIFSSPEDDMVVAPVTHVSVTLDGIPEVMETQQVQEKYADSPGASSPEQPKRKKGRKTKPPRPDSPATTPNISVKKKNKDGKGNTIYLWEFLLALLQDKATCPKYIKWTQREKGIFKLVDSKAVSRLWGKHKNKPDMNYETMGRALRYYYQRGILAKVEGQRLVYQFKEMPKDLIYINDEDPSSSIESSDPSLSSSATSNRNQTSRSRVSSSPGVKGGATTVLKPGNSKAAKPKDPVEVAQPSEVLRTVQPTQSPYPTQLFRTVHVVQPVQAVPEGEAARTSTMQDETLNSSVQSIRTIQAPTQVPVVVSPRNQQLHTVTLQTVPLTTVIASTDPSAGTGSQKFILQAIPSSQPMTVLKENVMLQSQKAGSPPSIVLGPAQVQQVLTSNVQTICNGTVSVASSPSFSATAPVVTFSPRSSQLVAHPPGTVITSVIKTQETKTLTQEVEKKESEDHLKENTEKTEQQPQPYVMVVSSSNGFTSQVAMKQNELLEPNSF
# Outline: as §1
# EHF = biological target: T5, EHF (Homo sapiens, UniProt Q9NZC4 1-300); conditions: protein: recombinant; tags: N-terminal GST; dsDNA, one strand shown
# T5 sequence: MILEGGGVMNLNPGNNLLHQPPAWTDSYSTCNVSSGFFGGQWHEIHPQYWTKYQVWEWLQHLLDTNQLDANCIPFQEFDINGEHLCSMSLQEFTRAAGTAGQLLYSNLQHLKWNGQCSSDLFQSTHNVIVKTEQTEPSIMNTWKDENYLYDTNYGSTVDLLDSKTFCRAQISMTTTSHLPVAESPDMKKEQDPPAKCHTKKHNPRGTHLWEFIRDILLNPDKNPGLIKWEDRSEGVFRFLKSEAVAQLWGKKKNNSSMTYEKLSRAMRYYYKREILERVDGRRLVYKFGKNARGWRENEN
# Outline: as §1
# SPI1 = SPI1 (Homo sapiens, UniProt P17947 1-270); conditions: protein: recombinant; tags: N-terminal GST; dsDNA, one strand shown
# Outline: as §1
# SPIB = SPIB (Homo sapiens, UniProt Q01892 1-262); conditions: protein: recombinant; tags: N-terminal GST; dsDNA, one strand shown
# Sequence of SPIB (Q01892 whole entry): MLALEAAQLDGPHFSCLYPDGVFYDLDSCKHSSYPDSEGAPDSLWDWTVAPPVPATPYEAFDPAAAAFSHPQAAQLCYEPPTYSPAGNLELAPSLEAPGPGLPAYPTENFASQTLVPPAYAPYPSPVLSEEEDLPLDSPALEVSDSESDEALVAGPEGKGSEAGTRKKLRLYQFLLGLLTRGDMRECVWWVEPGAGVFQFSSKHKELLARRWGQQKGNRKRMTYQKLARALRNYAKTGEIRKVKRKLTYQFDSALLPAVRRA
# Outline: as §1
# ELK3 = biological target: T6, ELK3 (Homo sapiens, UniProt P41970 1-407); conditions: protein: recombinant; tags: N-terminal GST; dsDNA, one strand shown
# T6 sequence: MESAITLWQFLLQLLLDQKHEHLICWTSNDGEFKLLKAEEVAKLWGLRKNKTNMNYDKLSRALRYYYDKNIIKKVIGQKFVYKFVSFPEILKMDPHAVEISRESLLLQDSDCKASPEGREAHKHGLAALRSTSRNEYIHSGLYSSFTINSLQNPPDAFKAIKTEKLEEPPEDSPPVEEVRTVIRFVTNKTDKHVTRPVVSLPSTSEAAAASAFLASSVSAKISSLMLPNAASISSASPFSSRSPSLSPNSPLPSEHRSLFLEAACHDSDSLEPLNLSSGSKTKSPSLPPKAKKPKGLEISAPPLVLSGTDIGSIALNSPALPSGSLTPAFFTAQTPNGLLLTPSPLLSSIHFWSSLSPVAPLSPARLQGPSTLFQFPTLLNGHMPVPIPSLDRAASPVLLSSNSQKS
# Outline: as §1
# FEV = biological target: T7, FEV (Homo sapiens, UniProt Q99581 1-238); conditions: protein: recombinant; tags: N-terminal GST; dsDNA, one strand shown
# T7 sequence: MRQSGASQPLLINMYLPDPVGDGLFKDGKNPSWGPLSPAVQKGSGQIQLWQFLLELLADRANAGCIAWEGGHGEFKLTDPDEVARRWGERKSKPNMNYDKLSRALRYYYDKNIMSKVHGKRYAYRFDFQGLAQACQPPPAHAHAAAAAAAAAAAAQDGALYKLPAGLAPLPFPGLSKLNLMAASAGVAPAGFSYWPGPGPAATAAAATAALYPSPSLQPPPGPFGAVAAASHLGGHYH
# Outline: as §1
# ETV5 = ETV5 (Homo sapiens, UniProt P41161 1-510); conditions: protein: recombinant; tags: N-terminal GST; dsDNA, one strand shown
# Sequence of ETV5 (P41161 whole entry): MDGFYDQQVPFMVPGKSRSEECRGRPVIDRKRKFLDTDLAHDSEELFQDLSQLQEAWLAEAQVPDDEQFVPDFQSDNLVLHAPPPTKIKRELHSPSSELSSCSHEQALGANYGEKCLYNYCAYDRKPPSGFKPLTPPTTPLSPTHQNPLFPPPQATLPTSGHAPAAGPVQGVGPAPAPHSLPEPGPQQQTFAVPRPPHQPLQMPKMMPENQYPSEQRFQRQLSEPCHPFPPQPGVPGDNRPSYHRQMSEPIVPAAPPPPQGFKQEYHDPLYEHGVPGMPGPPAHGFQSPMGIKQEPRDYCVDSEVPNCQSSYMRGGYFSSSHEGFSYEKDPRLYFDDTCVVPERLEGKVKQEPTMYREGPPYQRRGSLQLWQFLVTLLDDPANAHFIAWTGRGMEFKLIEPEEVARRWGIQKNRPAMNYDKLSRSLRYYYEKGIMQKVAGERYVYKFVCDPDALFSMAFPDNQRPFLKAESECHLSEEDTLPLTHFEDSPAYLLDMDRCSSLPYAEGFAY
# Outline: as §1
# HSF1 = HSF1 (Homo sapiens, UniProt Q00613 1-529); conditions: protein: recombinant; tags: N-terminal GST; chain copies: 3; dsDNA, one strand shown
# Sequence of HSF1 (Q00613 whole entry): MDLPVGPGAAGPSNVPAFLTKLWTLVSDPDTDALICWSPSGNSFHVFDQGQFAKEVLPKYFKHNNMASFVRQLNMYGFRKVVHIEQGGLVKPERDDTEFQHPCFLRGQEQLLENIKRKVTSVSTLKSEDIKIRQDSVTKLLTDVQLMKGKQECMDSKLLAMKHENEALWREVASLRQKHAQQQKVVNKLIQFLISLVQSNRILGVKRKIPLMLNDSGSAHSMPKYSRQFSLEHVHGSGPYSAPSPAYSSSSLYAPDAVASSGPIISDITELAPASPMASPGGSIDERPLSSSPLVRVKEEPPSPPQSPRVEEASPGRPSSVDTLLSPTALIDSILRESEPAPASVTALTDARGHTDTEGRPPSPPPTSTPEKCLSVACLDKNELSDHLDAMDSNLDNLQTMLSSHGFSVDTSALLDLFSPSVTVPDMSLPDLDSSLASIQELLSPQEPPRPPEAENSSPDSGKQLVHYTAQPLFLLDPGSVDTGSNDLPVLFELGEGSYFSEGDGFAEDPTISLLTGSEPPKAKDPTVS
# Outline: as §1
# ELF4 = ELF4 (Homo sapiens, UniProt Q99607 1-663); conditions: protein: recombinant; tags: N-terminal GST; dsDNA, one strand shown
# Sequence of ELF4 (Q99607 whole entry): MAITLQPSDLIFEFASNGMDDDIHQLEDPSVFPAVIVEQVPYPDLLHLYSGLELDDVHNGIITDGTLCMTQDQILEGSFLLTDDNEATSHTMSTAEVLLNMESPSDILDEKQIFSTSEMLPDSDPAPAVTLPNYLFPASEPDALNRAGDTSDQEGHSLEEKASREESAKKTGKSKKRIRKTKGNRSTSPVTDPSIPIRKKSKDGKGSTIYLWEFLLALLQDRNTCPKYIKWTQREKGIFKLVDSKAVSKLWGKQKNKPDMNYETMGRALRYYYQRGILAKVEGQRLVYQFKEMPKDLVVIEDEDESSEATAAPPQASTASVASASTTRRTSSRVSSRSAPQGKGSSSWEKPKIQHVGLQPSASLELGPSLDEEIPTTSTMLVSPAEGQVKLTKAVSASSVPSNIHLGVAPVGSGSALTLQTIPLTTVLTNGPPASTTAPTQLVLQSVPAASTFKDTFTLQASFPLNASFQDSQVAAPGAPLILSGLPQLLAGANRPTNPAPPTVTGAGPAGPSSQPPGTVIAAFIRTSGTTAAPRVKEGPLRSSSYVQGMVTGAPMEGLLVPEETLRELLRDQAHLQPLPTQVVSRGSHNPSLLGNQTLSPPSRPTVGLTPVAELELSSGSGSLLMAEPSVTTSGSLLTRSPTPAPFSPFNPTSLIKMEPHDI
# Outline: as §1
# ELK4 = biological target: T8, ELK4 (Homo sapiens, UniProt P28324-2 1-405); conditions: protein: recombinant; tags: N-terminal GST; dsDNA, one strand shown
# T8 sequence: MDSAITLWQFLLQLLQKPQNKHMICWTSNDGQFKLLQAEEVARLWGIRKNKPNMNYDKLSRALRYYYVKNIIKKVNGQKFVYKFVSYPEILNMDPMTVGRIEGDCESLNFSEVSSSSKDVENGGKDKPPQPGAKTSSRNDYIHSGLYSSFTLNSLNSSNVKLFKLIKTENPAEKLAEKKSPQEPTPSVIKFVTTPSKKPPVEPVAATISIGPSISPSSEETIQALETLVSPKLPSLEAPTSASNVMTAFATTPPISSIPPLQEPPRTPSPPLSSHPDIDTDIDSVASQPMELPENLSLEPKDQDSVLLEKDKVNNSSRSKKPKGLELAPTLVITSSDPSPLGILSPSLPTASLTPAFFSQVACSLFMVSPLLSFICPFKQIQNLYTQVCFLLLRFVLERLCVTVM
# Outline: as §1
# ETV2 = biological target: T9, ETV2 (Homo sapiens, UniProt O00321 1-342); conditions: protein: recombinant; tags: N-terminal GST; dsDNA, one strand shown
# T9 sequence: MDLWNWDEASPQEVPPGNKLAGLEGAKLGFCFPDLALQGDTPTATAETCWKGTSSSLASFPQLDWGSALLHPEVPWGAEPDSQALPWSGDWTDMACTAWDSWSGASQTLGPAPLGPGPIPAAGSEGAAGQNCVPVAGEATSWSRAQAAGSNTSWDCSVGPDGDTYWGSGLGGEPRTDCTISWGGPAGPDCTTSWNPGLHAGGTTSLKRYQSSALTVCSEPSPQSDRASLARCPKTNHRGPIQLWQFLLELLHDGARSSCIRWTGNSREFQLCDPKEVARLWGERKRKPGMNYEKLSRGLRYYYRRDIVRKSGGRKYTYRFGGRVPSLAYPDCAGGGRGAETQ
# Outline: as §1
# ELF3 = biological target: T10, ELF3 (Homo sapiens, UniProt P78545 1-371); conditions: protein: recombinant; tags: N-terminal GST; dsDNA, one strand shown
# T10 sequence: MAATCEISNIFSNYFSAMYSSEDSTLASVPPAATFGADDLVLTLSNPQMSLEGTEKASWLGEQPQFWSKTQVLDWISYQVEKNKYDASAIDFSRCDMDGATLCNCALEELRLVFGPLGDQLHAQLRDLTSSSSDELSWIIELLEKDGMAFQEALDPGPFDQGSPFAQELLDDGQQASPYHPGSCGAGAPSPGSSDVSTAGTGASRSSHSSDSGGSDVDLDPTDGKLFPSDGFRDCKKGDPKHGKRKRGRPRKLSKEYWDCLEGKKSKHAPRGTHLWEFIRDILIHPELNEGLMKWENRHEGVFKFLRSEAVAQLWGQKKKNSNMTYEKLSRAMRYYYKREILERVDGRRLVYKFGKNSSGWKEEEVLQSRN
# Outline: as §1
# CRX = CRX (Homo sapiens, UniProt O43186 1-299); conditions: protein: recombinant; tags: N-terminal GST; dsDNA, one strand shown
# Sequence of CRX (O43186 whole entry): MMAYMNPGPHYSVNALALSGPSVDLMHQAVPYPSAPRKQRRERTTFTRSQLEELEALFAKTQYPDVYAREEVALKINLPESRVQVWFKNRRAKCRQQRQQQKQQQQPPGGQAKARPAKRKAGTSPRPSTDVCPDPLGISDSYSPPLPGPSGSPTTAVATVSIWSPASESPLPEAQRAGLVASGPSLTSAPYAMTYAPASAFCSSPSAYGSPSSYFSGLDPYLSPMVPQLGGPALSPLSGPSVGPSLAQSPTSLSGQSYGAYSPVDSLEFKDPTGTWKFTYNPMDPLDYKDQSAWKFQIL
# Outline: as §1
# ETV1 = ETV1 (Homo sapiens, UniProt P50549 1-477); conditions: protein: recombinant; tags: N-terminal GST; dsDNA, one strand shown
# Sequence of ETV1 (P50549 whole entry): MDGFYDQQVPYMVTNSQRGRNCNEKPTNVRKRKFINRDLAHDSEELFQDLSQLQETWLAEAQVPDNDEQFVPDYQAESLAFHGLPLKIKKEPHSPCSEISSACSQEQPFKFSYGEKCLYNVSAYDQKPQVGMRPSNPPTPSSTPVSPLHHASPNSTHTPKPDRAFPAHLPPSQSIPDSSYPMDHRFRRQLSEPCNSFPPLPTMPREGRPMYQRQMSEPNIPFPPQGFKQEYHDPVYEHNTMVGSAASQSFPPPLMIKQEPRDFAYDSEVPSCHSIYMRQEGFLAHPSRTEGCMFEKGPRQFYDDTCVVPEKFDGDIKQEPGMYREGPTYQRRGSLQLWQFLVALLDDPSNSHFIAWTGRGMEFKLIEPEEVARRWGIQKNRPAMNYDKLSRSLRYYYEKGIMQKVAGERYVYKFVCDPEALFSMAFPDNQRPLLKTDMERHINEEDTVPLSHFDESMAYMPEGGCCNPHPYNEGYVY
# Outline: as §1
sequence,measurement,setting,value
ACAAAA,binding signal,FLI1,"1.14 fold enrichment (6-mer frequency, TF over GST control)"
same,binding signal,ELK1,"1.11 fold enrichment (6-mer frequency, TF over GST control)"
same,binding signal,GABPA,"1.15 fold enrichment (6-mer frequency, TF over GST control)"
same,binding signal,ERG,"1.18 fold enrichment (6-mer frequency, TF over GST control)"
same,binding signal,ELF1,"1.16 fold enrichment (6-mer frequency, TF over GST control)"
same,binding signal,EHF,"1.21 fold enrichment (6-mer frequency, TF over GST control)"
same,binding signal,SPI1,"1.22 fold enrichment (6-mer frequency, TF over GST control)"
same,binding signal,SPIB,"1.14 fold enrichment (6-mer frequency, TF over GST control)"
same,binding signal,ELK3,"1.16 fold enrichment (6-mer frequency, TF over GST control)"
same,binding signal,FEV,"1.19 fold enrichment (6-mer frequency, TF over GST control)"
same,binding signal,ETV5,"1.17 fold enrichment (6-mer frequency, TF over GST control)"
same,binding signal,HSF1,"1.09 fold enrichment (6-mer frequency, TF over GST control)"
same,binding signal,ELF4,"1.16 fold enrichment (6-mer frequency, TF over GST control)"
same,binding signal,ELK4,"1.15 fold enrichment (6-mer frequency, TF over GST control)"
same,binding signal,ETV2,"1.11 fold enrichment (6-mer frequency, TF over GST control)"
same,binding signal,ELF3,"1.04 fold enrichment (6-mer frequency, TF over GST control)"
same,binding signal,CRX,"1.05 fold enrichment (6-mer frequency, TF over GST control)"
same,binding signal,ETV1,"1.13 fold enrichment (6-mer frequency, TF over GST control)"
